Data as given in PubChem BioAssay (NCI).
“And” between values parts separate entries of the source, which are not always exact repeats. Equal values may be shown once. Compounds without any hit were thinned out: in the full panel of roughly 79,000, 15% have a hit. The source made the active and inactive calls. No stated cut-off is given here; in the data, active means growth inhibition above about 70%; inactive means the rest.

What was measured:
[1] = NCI Yeast Anticancer Drug Screen. Data for the rad50 strain (AID 155);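 further: 0% = growth of vehicle-only cultures of the same strain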; details: S. cerevisiae rad50 strain growth inhibition, active compounds read high; at 50.0 µM unless noted
How it was run: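 Cells are treated with compound, grown, and their growth is then scored against vehicle-only cultures of the same repair-deficient yeast strain.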

[2] = NCI Yeast Anticancer Drug Screen. Data for the mec2-1 strain (AID 157); details: S. cerevisiae mec2-1 strain, active compounds read high; at 50.0 µM unless noted
How it was run: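 Compounds were applied to mec2-1 yeast cells. Their growth was then compared with that of vehicle-treated cultures to give growth inhibition.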

[3] = NCI Yeast Anticancer Drug Screen. Data for the sgs1 mgt1 strain (AID 161);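 further: 0% = growth of cultures given vehicle only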; details: S. cerevisiae sgs1 mgt1 strain, active compounds read high; at 50.0 µM unless noted
How it was run: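 Growth of a repair-deficient yeast mutant was monitored after compound treatment and expressed as inhibition relative to vehicle-treated cultures.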

[4] = NCI Yeast Anticancer Drug Screen. Data for the cln2 rad14 strain (AID 165);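 further: 0% = growth equal to vehicle treated cultures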; details: S. cerevisiae cln2 rad14 strain, active compounds read high; at 50.0 µM unless noted
How it was run: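 Strain: cln2 rad14 yeast, altered in cell cycle control and DNA damage repair. Read-out: growth inhibition vs vehicle.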

[5] = NCI Yeast Anticancer Drug Screen. Data for the bub3 strain (AID 167); details: S. cerevisiae bub3 mutant strain, active compounds read high; at 50.0 µM unless noted
How it was run: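 Part of a panel of yeast mutants defective in DNA damage repair or cell cycle regulation. Each strain is grown with compound, and inhibition is calculated relative to solvent-treated cultures.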

[6] = NCI Yeast Anticancer Drug Screen. Data for the mlh1 rad18 strain (AID 175); details: S. cerevisiae mlh1 rad18 strain growth inhibition, active compounds read high; at 50.0 µM unless noted
How it was run: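 A repair-deficient yeast strain is exposed to test compound, and growth is scored relative to vehicle-treated controls.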

Measured: growth inhibition

O=C1CCCNC(=O)N1
inactive: [1] -11.2% | [2] 20.1% | [3] -19.3% | [4] 4.35% | [5] 1.95% | [6] -5.3%

NC(=O)c1ccc[n+]([O-])c1
inactive: [1] 15.1% | [2] -0.5% | [3] 6.35% | [4] 6.6% | [5] 2.65% | [6] -1.75%

NC1CCCC2CCC(N)C12 (stereo unspecified)
inactive: [1] 17.9% | [2] 15.6% | [3] 20.8% | [4] 24.6% | [5] 10.7% | [6] 20.2%

O=C(CI)NCc1cn(C2CC(O)C(CO)O2)c(=O)[nH]c1=O (stereo unspecified)
inactive: [1] 4.9% | [2] 3.85% | [3] 5.85% | [4] 19.8% | [5] 1.15% | [6] 3.3%

O=C1C(CN2CCCC2)CCCC1CN1CCCC1 (stereo unspecified)
inactive: [1] -3.2% | [2] -29.4% | [3] -40.1% | [4] 2.15% | [5] 7.3% | [6] -10.1%

NC1CCC(C2CCC(N)CC2)CC1 (stereo unspecified)
inactive: [1] 17.1% | [2] 20.6% | [3] 3.7% | [4] -53% | [5] -6.45% | [6] -13.7%

Cc1c2c(c(C)c3c1C(=O)c1cc4c(cc1C3=O)OCO4)OCO2
inactive: [1] -9.1% | [2] -4.35% | [3] -5.35% | [4] -4.7% | [5] -31.9% | [6] -15.4%

O=c1[nH]c2nc3ccccc3c(=O)n2nc1Cc1ccccc1
inactive: [1] -15.7% | [2] -19.6% | [3] -8.6% | [4] -2.05% | [5] -13.3% | [6] 0.7%

Cc1ccc(C)n1-n1c(Cc2ccccc2)n[nH]c1=O
inactive: [1] -21.8% | [2] -19.3% | [3] -15.1% | [4] 2.75% | [5] -31.8% | [6] -12.7%

COC1OC(COC(c2ccccc2)(c2ccccc2)c2ccccc2)C(O)C(O)C1O (stereo unspecified)
active: [4] 84.5%
inactive: [1] 40.7% | [2] 47% | [3] 42.6% | [5] 38% | [6] 41.1%

O=C(OCC(OC(=O)c1ccccc1)C(OC(=O)c1ccccc1)C(OC(=O)c1ccccc1)c1cnn(-c2ccccc2)n1)c1ccccc1 (stereo unspecified)
inactive: [1] 0.55% and 30.4% | [2] 3.85% and 38.2% | [3] -6.45% and 58.4% | [4] -13.4% and 47.3% | [5] -0.85% and 42.1% | [6] 12.9% and 34.9%

N#CNC(N)=NCCO
inactive: [1] -22.2% | [2] -2.25% | [3] -36.9% | [4] -12% | [5] -28.5% | [6] -20.6%

C=CCC(Cc1ccccc1)C(N)=O (stereo unspecified)
inactive: [1] -21.1% | [2] -51.7% | [3] -14.5% | [4] 10.6% | [5] -22.2% | [6] 14.4%

CC1CCC2C(=O)OC(=O)C2C1 (stereo unspecified)
inactive: [1] 6.2% | [2] -10.2% | [3] 11.6% | [4] 23.6% | [5] 18.4% | [6] 4.7%

OCC1OC(OC2C(CO)OC(O)C(O)C2O)C(O)C(O)C1O (stereo unspecified)
inactive: [1] 19.1% | [2] 14.9% | [3] 13.9% | [4] 13.3% | [5] 20.1% | [6] 13.7%

CC1=C(C(=O)Nc2ccccc2)C(c2ccccc2Cl)C(C(=O)Nc2ccccc2)=C(C)N1
inactive: [1] 14.8% | [2] -0.35% | [3] -6.25% | [4] 14.4% | [5] -11.7% | [6] 6.65%

COc1ccc(/C=C2\CN(CCCC(=O)O)C(=O)C2=O)cc1
inactive: [1] 3.6% | [2] -7.5% | [3] 0% | [4] -6.45% | [5] 4.1% | [6] -16.7%

COc1ccc(-c2nc(Sc3c([N+](=O)[O-])ncn3C)n[nH]2)cc1
inactive: [1] -1.25% | [2] 5.75% | [3] 3.7% | [4] 25.7% | [5] 12.5% | [6] -6.6%

Cc1cc(=O)n2nc(CSc3nnc(N)s3)sc2n1
inactive: [1] -0.7% | [2] 0.5% | [3] 7.35% | [4] 5.55% | [5] 10.5% | [6] 4.2%

COc1ccc(C(C)(OC)c2cc(C(C)(C)C)c(O)c(C(C)(C)C)c2)cc1 (stereo unspecified)
inactive: [1] -19.2% | [2] -12.6% | [3] -20.2% | [4] -0.55% | [5] -2.05% | [6] -21.6%

O=C(Cc1ccccc1)NC/C=N/O
inactive: [1] 26.5% | [2] -20% | [3] 10.2% | [4] -2% | [5] -43.1% | [6] -4.75%

COCCCCCCCCCCCC(=O)O
inactive: [1] -23.4% | [2] 1.3% | [3] -46.2% | [4] -0.15% | [5] -21.2% | [6] -63.7%

CC(CN(C)C)C(=O)/C=C/c1ccc(Cl)cc1 (stereo unspecified)
inactive: [1] 20% | [2] 19% | [3] 1.75% | [4] 2.8% | [5] -13.7% | [6] 18.4%

O=C(OCC(OC(=O)c1ccccc1)C1OCOC2COCOC21)c1ccccc1 (stereo unspecified)
inactive: [1] 3.35% | [2] -1.3% | [3] -5.6% | [4] -24.2% | [5] 0.45% | [6] 11.4%

Cc1ccc(NC(=O)Oc2ccc(C#N)cc2)c(C)c1
inactive: [1] 7.45% | [2] -22.8% | [3] -0.9% | [4] 2.05% | [5] -3.35% | [6] 8.9%

CCOC(=O)Cc1ccc2ccccc2c1
inactive: [1] 7.3% | [2] -24.1% | [3] -1.95% | [4] 1.2% | [5] 8.05% | [6] 7.5%

CO[C@H]1C[C@H](n2cc(C)c(=O)[nH]c2=O)O[C@@H]1CO
inactive: [1] -6.55% | [2] -9.75% | [3] -39.9% | [4] -10.7% | [5] -9.3% | [6] -25.8%

COc1cccc(N2C(=O)C3c4[nH]c5ccc(C)cc5c4C4CCC(C)CC4C3C2=O)c1 (stereo unspecified)
inactive: [1] -10.7% | [2] -27.4% | [3] -29.1% | [4] -6.5% | [5] -23.1% | [6] -13.4%

CC(=O)NC1CCC(CCC2CCCCC2)CC1 (stereo unspecified)
inactive: [1] 0.55% | [2] 5.3% | [3] 2.45% | [4] 2.25% | [5] -5.9% | [6] -9.75%

CCCCN(CCCC)CCCC(O)c1c2ccccc2nc2ccccc12 (stereo unspecified)
inactive: [1] -3.55% | [2] -5.95% | [3] 7.6% | [4] -13.9% | [5] 1.4% | [6] 12.6%

C#CCOCC12C=CC(O1)C1C(=O)N(C)C(=O)C12 (stereo unspecified)
inactive: [1] -11.4% and 8.1% | [2] 33.5% and 38.6% | [3] 8.75% and -3.95% | [4] 7.65% and 36.2% | [5] 24.6% and 33.4% | [6] -13.3% and 6.25%

CC(C)(C)OC(=O)c1ccccc1C(=O)c1ccccc1
inactive: [1] -0.4% | [2] -1.2% | [3] -4.8% | [4] 14.3% | [5] 9.05% | [6] -10.8%

O=I(=O)c1ccccc1
inactive: [1] 3.95% | [2] 9.7% | [3] 17.5% | [4] 26.6% | [5] 20.1% | [6] 17.9%

Nc1nc(Cl)c(N)c(NCC2(CO)CC(Cc3ccccc3)C2)n1 (stereo unspecified)
inactive: [1] 26.4% | [2] -35.4% | [3] 18.9% | [4] 7.6% | [5] 31% | [6] 15.1%

CCCCCN1C(=O)c2ccccc2C1=O
inactive: [1] 23.1% | [2] 10.5% | [3] 6.4% | [4] 5.15% | [5] 6.3% | [6] -0.55%

O=c1[nH]c(C(F)(F)F)c([N+](=O)[O-])c(=O)[nH]1
inactive: [1] -40.9% | [2] -22.4% | [3] 1.6% | [4] -26.4% | [5] -1.9% | [6] -4.7%
